Screening results: PubChem, National Center for Advancing Translational Sciences (NCATS)
KDM5B inhibitor = Primary screen for KDM5B Histone Demethylases FDH-coupled qHTS. KDM5B demethylase, FDH-coupled NADH fluorescence (FDH is formaldehyde dehydrogenase). Potency, µM (doses to about 57.7 µM), usual class: inhibitors. 220,000 tested, 2.6% active. AID 1347165, 2019; active = well fitted inhibition curve with a large enough effect; inconclusive = small, poorly fitted or top-dose-only effect; inactive = no such curve, though single readings can be large or run the other way; note: potency is the fitted concentration of half-maximal effect; 0% is about no effect; nearly all actives have a fitted effect of over 70% in size
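Measured: NADH fluorescence change, 30 min, RT. System: KDM5BΔAP 200 nM final, H3K4me3 peptide, α-KG, Fe(II), ascorbate, NAD⁺ plus FDH, pH 7.5 HEPES. Compounds: titrated, 10 min pre-incubation with enzyme.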
IP6K1 inh = Primary qHTS assay for small molecule inhibitors of Inositol hexaphosphate kinase 1 (IP6K1); Inositol hexakisphosphate kinase 1 (Homo sapiens), Q92551; IP6K1 kinase, ADP-Glo luminescence, 2 h; hits give low values; activity change, % (series mostly up to about 58 µM); 140,000 tested, 0.81% active; in the data active = activity change below about -25%; note: % is set by controls: 0 for no effect and ±100 for the full control effect
Target sequence (Q92551 whole entry, looked up): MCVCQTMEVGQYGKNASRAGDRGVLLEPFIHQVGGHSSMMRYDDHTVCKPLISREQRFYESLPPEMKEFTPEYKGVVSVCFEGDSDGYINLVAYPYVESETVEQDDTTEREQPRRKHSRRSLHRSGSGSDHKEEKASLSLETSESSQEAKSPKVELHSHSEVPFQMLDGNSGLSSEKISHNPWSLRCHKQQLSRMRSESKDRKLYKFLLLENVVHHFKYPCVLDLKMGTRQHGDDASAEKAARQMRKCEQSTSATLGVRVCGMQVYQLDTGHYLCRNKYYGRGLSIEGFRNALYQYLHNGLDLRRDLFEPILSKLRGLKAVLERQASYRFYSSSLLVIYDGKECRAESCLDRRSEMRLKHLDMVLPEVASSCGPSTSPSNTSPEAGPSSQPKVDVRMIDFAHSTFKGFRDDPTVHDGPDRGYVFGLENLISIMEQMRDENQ
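ADP-Glo luminescence measures ADP made by human IP6K1 during a 2 h RT reaction with ATP/IP6 (mix at 1.3 mM/130 uM); top library doses 57.5 and 19.1 uM final.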
An asterisk follows results filed as active; i = inactive; ? = inconclusive; nt = no result given. Compounds with a hit are over-represented: about 2.8% of the library has one in this group of screens.

SMILES | KDM5B inhibitor | IP6K1 inh
Cn1ncc2c(C(=O)NCCc3ccc(F)cc3)cc(-c3ccc(Cl)nc3)nc21 | nt | 14
COCCNC(=O)c1ccc2c(c1)N(C)C(CC(=O)N1CCC(C)CC1)CO2 (stereo not drawn) | 20µM* | 0
O=C(NC1CCCC1)N1CCC(Nc2cccnc2)C1 (stereo not drawn) | ? | 0
Cn1c(Cn2cccn2)nnc1C1CCN(C(=O)N2CCOCC2)CC1 | i | -13
COC(=O)[C@@H]1Cc2c([nH]c3ccccc23)[C@H]2C[C@@H](NCc3cccnc3)C[C@@H](c3ccccc3)N21 | ? | -13
CCCN(CCC)Cc1ccc(C(=O)NCc2c(C)noc2C)cc1 | 28µM* | 10
COc1ccc(NC(=O)c2cc3n(n2)CC(c2ccc(Cl)cc2)OC3)cc1Cl (stereo not drawn) | 25µM* | -7
COc1ccccc1-c1cc(C(=O)NCc2ccc(F)cc2)c2cnn(C)c2n1 | 89µM* | -4
O=C(C1CCCN(C2CCN(C3Cc4ccccc4C3)CC2)C1)N1CCCC1 (stereo not drawn) | i | -4
O=C(Nc1ccc(Cl)cc1Cl)N1CCc2[nH]c3ccc(F)cc3c2C1 | 32µM* | -8
COc1ccc(F)cc1-c1ccc(CN2CCC(NC(=O)c3ccc(NC(C)=O)cc3)C2)cc1 (stereo not drawn) | nt | -2
Cc1ccc(-c2cccc(CN3CCCC3C(=O)NCc3cccc(F)c3)c2)cc1Cl (stereo not drawn) | nt | -4
CNC(=O)[C@@H]1CN(C(=O)c2ccc(C)[nH]c2=O)C[C@H]1c1nc(COC)no1 | 25µM* | 1
COc1ccc(NC(=O)N2CCc3c(nc4cc(-c5ccccc5)[nH]n4c3=O)C2)c(C)c1 | 20µM* | 35
COCCNC(=O)c1cc(-c2ccc(OC)cc2)nc2onc(C3CCNC3)c12 (stereo not drawn) | 79µM* | 0
C=CCNC(=O)c1ccnc2[nH]ccc12 | 126µM* | 29
C=C1C(OC2OCC(O)C(O)C2O)CC2C(C)(C)C(O)CCC2(C)C1CC/C(C)=C\CO (stereo not drawn) | nt | -4
COc1ccc(C(=O)NCCn2ccn3nc(-c4ccc(C)c(C)c4)cc3c2=O)cc1 | 18µM* | -2
O=C1NCCCCCCN(Cc2cccc(F)c2)[C@H]2CCC[C@@H]12 | ? | 13
O=C(Nc1ccc(F)c(F)c1)c1ccc(Cn2ccn3nc4c(c3c2=O)CCCC4)cc1 | 25µM* | -1
Cc1ccc2c(c1)N(CCCC(=O)N1CCCC(Cc3nncn3-c3ccccc3)C1)C(=O)CO2 (stereo not drawn) | nt | 10
COc1ccc2[nH]c3c(c2c1)CCNC31CCN(C(=O)C(C)(C)C)CC1 | 25µM* | -2
O=C(NCCCO)c1ccc(-c2ncc3cnc(-c4cccc(F)c4)cn23)cc1 | ? | -14
O=C(CCSc1ccccc1)NCCc1ccc(F)cc1 | i | nt
NC(=O)c1ccc(CN(CC2CCOC2)C2CC2)cc1 (stereo not drawn) | i | nt
SMILES | KDM5B inhibitor | IP6K1 inh
COCc1nc2nc(-c3ccccc3)c(-c3ccc(O)c(F)c3)cc2n1C | i | 14
O=C(Cc1ccccn1)N1CCCC(c2nn(-c3ccc(F)cc3)c(=O)[nH]2)C1 (stereo not drawn) | i | 10
O=C(Nc1ccc(F)c(Cl)c1)c1cc2n(n1)CC(c1ccc3c(c1)OCO3)OC2 (stereo not drawn) | 32µM* | 1
O=C1CN(C(=O)CCc2ncc(-c3ccc(Cl)cc3)o2)CCN1 | i | nt
Cc1ccc(NC(=O)N[C@@H](CC(C)C)C(=O)O)cc1Cl | i | nt
COc1ccc(CN2C=C(C(=O)OCc3noc(-c4ccco4)n3)C(C)=NS2(=O)=O)cc1 | ? | -1
O=C(O)Cn1ccc2cc(OCc3cccc(-c4ccc(F)c(Cl)c4)c3)cnc21 | 40µM* | -11
Fc1ccc(CCNc2cc(Cl)nc3ccnn23)cc1 | i | 15
Cc1ccccc1-n1cc(-c2ccnc(NC3CCN(C)CC3)n2)cn1 | 28µM* | 11
Cc1ccccc1NC(=O)CNc1nc(Nc2ccccc2)nc(Nc2ccccc2)n1 | i | nt
CN(Cc1ccco1)C(=O)CCc1c[nH]c2ccccc12 | i | nt
CCOC(=O)c1cnc2ccccc2c1N1CCN(CC(=O)N(C)C)CC1 | i | nt
Cc1ccc2oc([C@H]3CCN(Cc4ccc(C(=O)O)cc4)C3)nc2c1 | i | -11
CCc1ccc(CN2CCc3nc(N4CCN(C)CC4)[nH]c(=O)c3CC2)cc1 | i | 5
COc1cccc2c1Oc1c(c(=O)n(-c3ccccc3)n1CC(=O)Nc1ccc(F)c(Cl)c1)C2 | i | nt
O=C1Nc2ccc(-c3ccco3)cc2C(=O)N2CCN(C(=O)NC3CCCCC3)C[C@H]12 | 28µM* | -15
COCC(=O)NC1CCN(c2ccc3nnc(C4CC4)n3n2)CC1 | nt | 21
N#Cc1nc(-c2cccs2)oc1N1CCN(C(=O)c2ccccc2)CC1 | i | nt
O=C1Nc2ccccc2CNC12CCN(Cc1ccc(C(F)(F)F)cc1)CC2 | i | 14
Cn1nc(C2CCCN2)c2c(C(=O)NCc3ccncc3)cc(C3CC3)nc21 (stereo not drawn) | 79µM* | -5
CNc1snc(C)c1C(=O)OCc1csc(-c2ccc(F)cc2)n1 | i | nt
COc1ccc(N2CCN(C(=O)Cn3c(-c4cccc(Cl)c4)nc(C)c(CCO)c3=O)CC2)cc1 | i | 4
CCCC(=O)c1ccc(O)cc1 | i | nt
COc1ccc(C2(C(=O)N3CCC(Cc4nc(-c5ccc(F)cc5)no4)CC3)CC2)cc1 | i | 3
Cc1c(-c2ccc(F)cc2)[nH]c2ccc(CNC(=O)c3cnn(C)c3)cc12 | 32µM* | -9
SMILES | KDM5B inhibitor | IP6K1 inh
CCN(CC)CCCn1c(-c2ccc(COc3ccc(Cl)cc3Cl)cc2)n[nH]c1=S | i | nt
CC(C)C(=O)Nc1c(-c2cccc3ccccc23)c(=O)c2ccccc2n1C | i | nt
Cc1cc(Cl)ccc1-c1ccc(C=O)cc1 | 79µM* | -18
O=C(NCc1nc2cccnc2n1Cc1ccc(F)cc1)c1ccccc1C(F)(F)F | i | -8
O=S(=O)(c1ccc(-c2cnc(C3CC3)o2)cc1)N1CCN(c2cccc(Cl)c2)CC1 | i | -6
CC(C)C(N=C1NS(=O)(=O)c2ccccc21)C(=O)NCCc1ccco1 (stereo not drawn) | i | nt
CNC(=O)c1cc(C2CC2)nc2onc(C3CCCN3[S+](=O)([O-])c3ccccc3)c12 (stereo not drawn) | nt | 21
Fc1cccc(-c2cc3c(cn2)CN(Cc2ccncc2)CCN3)c1 | ? | -14
O=C(c1ccncc1)N1CCc2nc3cc(-c4ccccc4Cl)[nH]n3c(=O)c2C1 | 16µM* | 5
C[S+](=O)([O-])c1ccc(-c2nnc3ccc(C(=O)NCc4ccc(F)c(F)c4)cn23)cc1 | nt | 2
CC1(c2ccccc2)N(Cc2ncccn2)C(=O)OC12CCN(C(=O)c1ccc(Oc3ccccc3)cc1)CC2 (stereo not drawn) | i | -3
O=C1NCc2ccccc2CC12CCN(CC1CC=CCC1)C2 (stereo not drawn) | i | 6
Cc1cc(C[C@@H]2COC[C@@H]2NC(=O)COc2cccc(C)c2C)on1 | 20µM* | 2
O=C(NCC1Cn2cccc2CN1Cc1ccccc1)c1c[nH]c2ccccc12 (stereo not drawn) | ? | 0
COc1ccc(NC(=O)N2CCc3nc4cc(-c5ccccc5)[nH]n4c(=O)c3C2)c(C)c1 | 10µM* | 0
COc1ccc(CCc2nc3nccc(-c4cccc(OC)c4)n3n2)cc1 | 18µM* | 1
O=C(C1COc2cc(S(=O)(=O)NCc3ccc(Cl)cc3)ccc2O1)N1CCOCC1 (stereo not drawn) | i | nt
COc1cc(-c2onc(C)c2C(=O)NCC2CCCO2)cc(OC)c1OC (stereo not drawn) | 28µM* | 36
